Assay results reported in PubChem BioAssay AID652065 (The Scripps Research Institute Molecular Screening Center, 2013).
The campaign covered roughly 4,300 compounds. About 3,000 (70%) were called active.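 How the source made its calls: active means inhibition above a per-plate cutoff, the mean inhibition of sample wells plus 3 SD (cut at about 35% in these data); inactive means the rest.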 The set was probably picked from earlier hits. Not all results are given here.

Assay: small molecules binding CAG repeat RNA – biochemical, fluorescence, confirmation (AID 652065);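 further: loss of TO-PRO-1 fluorescence as compound displaces dye from 1x1 AA loop RNA; 0% = DMSO only wells and 100% = 100 µM mitoxantrone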
Conditions: r(CAG) RNA repeat, TO-PRO-1 dye displacement fluorescence; at 3 µM; hits give high values

| Compound | inhibition |
| --- | --- |
| O=C1NC(=O)N(c2ccccc2)C(=O)/C1=C/c1ccc([N+](=O)[O-])s1 | 61.7% (active) |
| O=C1CC(=O)N(Cc2ccccc2)C(=O)N1CCCCCCN1C(=O)CC(=O)N(Cc2ccccc2)C1=O | 54.7% (active) |
| COc1ccc(N2C(=O)/C(=C/c3ccco3)C(=O)NC2=S)cc1 | 87% (active) |
| COc1cccc(N2C(=O)NC(=O)/C(=C\c3ccc([N+](=O)[O-])s3)C2=O)c1 | 48% (active) |
| COc1ccc2c(c1)[C@@]13CCCCC1[C@@H](C2)NCC3 (some centres not stated) | -0.72% (inactive) |
| O=C1NC(=O)N(Cc2ccco2)C(=O)/C1=C\c1ccc(-c2ccc(F)cc2)o1 | 20.4% (inactive) |
| CC/C(=N\NC(=O)c1ccccc1O)c1c(O)n(Cc2ccccc2)c(=O)[nH]c1=O | 75.3% (active) |
